Results: PubChem BioAssay AID1024 (Sanford-Burnham Center for Chemical Genomics, 2008)
Hit rate of the full screen: of about 96,000 compounds, about 1,400 (1.5%) were called active.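 How the source made its calls: active means activation factor of 2 or more for CYP2C9 at a 5 µM dose; inactive means the rest.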 Only a selection was taken, and actives are over-represented in it overall.

Target: Cytochrome P450 2C9 (Homo sapiens) (UniProt P11712)
Assay: human CYP2C9 activators, primary screen, biochemical, luminescence (AID 1024);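 further: 0 = sulfaphenazole-blocked wells and 1 = vehicle-only wells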
Details: recombinant CYP2C9, luciferin-H conversion, at 5 µM, stronger effect = higher value, factor 1 = untreated enzyme, 0 = blocked

Chain of Cytochrome P450 2C9 (Homo sapiens) (P11712 whole entry, looked up): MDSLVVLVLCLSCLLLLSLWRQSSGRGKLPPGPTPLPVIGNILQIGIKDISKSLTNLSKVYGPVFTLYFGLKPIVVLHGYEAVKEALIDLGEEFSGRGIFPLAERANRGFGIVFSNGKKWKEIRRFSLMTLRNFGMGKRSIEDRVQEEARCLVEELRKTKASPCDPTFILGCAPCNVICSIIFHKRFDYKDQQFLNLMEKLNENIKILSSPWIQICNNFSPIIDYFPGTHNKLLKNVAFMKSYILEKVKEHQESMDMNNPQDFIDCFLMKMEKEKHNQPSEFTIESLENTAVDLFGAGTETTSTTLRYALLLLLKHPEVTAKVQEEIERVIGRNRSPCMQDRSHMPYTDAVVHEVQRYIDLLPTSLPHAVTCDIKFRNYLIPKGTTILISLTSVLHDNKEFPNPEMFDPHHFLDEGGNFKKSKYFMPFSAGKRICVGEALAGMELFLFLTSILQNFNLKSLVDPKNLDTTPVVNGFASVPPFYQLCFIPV

| SMILES | activation factor |
| --- | --- |
| COC(=O)c1c(C)c(C)nc(N)c1C#N | 1.1 (inactive) |
| CC(C)C(=O)Nc1cccc(C(=O)Nc2ccc3c(c2)OCO3)c1 | 0.4 (inactive) |
| O=C(CCCCn1c(=O)[nH]c2ccccc2c1=O)NCc1ccc2c(c1)OCO2 | 0.3 (inactive) |
| Cc1cccc(C)c1NC(=O)c1ccc(CN2CCc3ccccc3C2)cc1 | 1.1 (inactive) |
| O=C1Nc2c(Br)cc(Br)cc2C1(O)N1CCOCC1 (configuration not stated) | 3 (active) |
| O=S(=O)(c1cccs1)N1CCN(Cc2ccccc2)CC1 | 0.3 (inactive) |
| CCOc1ccc(S(=O)(=O)Nc2ccc(S(=O)(=O)Nc3cc(OC)ccc3OC)cc2)cc1 | 0.2 (inactive) |
| O=S(=O)(c1cccs1)N1CCc2ccccc2C1 | 3.1 (active) |
| COc1ccccc1-c1nnc(SCC(=O)Nc2ccccc2)o1 | 1.6 (inactive) |
| CCOC(=O)c1sc2nc(SC)nc(-c3ccccc3)c2c1N | 0.9 (inactive) |
| O=C(NC1CCCCC1)C1c2ccccc2C(=O)N1Cc1ccco1 (configuration not stated) | 0.9 (inactive) |
| CC1CCN(C(NC(=O)c2ccco2)C(=O)c2ccccc2)CC1 (configuration not stated) | 0.3 (inactive) |
| O=C(/C=C\NCC(=O)c1ccccc1)c1ccccc1 | 0.9 (inactive) |
| O=C(Nc1ccc2sc3ccccc3c(=O)c2c1)c1ccccc1Cl | 1.1 (inactive) |
| CCOC(=O)N1CCN(CC(=O)n2c(C)c(C)c3ccccc32)CC1 | 2.3 (active) |
| CCCCOCCCNC(=O)c1ccccc1OCC | 2.9 (active) |
| CCOc1ccc(S(=O)(=O)NCC2CCCO2)cc1 (configuration not stated) | 0.9 (inactive) |
| O=C(Nc1ccc(Br)cc1)c1cccc(NC(=O)C2C3CC4OC(=O)C2C4C3)c1 (configuration not stated) | 0.3 (inactive) |
| CCN(Cc1ccccc1)C(=O)CSc1nc(C)cc2c1C(=O)OC2 | 2.3 (active) |
| N#Cc1ccsc1NC(=O)CN1CCCCC1 | 1.2 (inactive) |
| COc1ccc(NC(=O)Nc2ccc3nsnc3c2)cc1 | 0.8 (inactive) |
| CS(=O)(=O)N1CCN(C(=O)c2cc3ccccc3oc2=O)CC1 | 1 (inactive) |
| CCOc1ccccc1NC(=O)CCc1ccc(C)o1 | 2.8 (active) |

| SMILES | activation factor |
| --- | --- |
| CCOC(=O)Nc1ccc(S(=O)(=O)N(C)C(C)C)cc1 | 0.7 (inactive) |
| O=C(CCCN1C(=O)c2cccc3cccc(c23)C1=O)N1CCN(Cc2ccc3c(c2)OCO3)CC1 | 2.4 (active) |
| COC(=O)Cc1cc(=O)oc2c(C)c(O)ccc12 | 1.2 (inactive) |
| COc1ccccc1C(=O)Oc1ccc(N2C(=O)CCC2=O)cc1 | 2.1 (active) |
| COc1ccc(C2CC(=O)n3c(nc4ccccc43)S2)cc1OC (configuration not stated) | 0.9 (inactive) |
| Cc1cccc(-n2cnc(C(=O)Nc3cccnc3)c2)n1 | 0.1 (inactive) |
| O=C(C(NS(=O)(=O)c1cccc2nsnc12)c1ccccc1)N1CCN(c2ccccc2)CC1 (configuration not stated) | 0 (inactive) |
| COc1ccc(/C=C2\CCCC3C2=NN(C(=O)c2scnc2C)C3c2ccc(OC)cc2)cc1 (configuration not stated) | 0.2 (inactive) |
| CCOc1ccc(NC(=O)C2CC(=O)N=C(N)S2)cc1 (configuration not stated) | 1 (inactive) |
| Cc1ccsc1/C=C1\SC(N2CCOCC2)=NC1=O | 1.2 (inactive) |
| C=CCNC(=O)c1sc(SC)cc1-c1ccc(Cl)cc1 | 0.4 (inactive) |
| Nc1ccc(Oc2ccc(Cl)cc2)cc1 | 0.8 (inactive) |
| O=C(CCc1ccc(S(=O)(=O)N2CCOCC2)cc1)Nc1ccc2ccccc2c1 | 0.4 (inactive) |
| Cc1ccc(NC(=S)NC2CCCC2)cc1 | 0.7 (inactive) |
| C=CCn1c(COc2ccccc2)nnc1SCC(=O)NCC(=O)OCC | 1.1 (inactive) |
| CNC(=O)c1csc(-c2ccccc2)n1 | 0.9 (inactive) |
| Cc1nnsc1S(=O)(=O)Cc1ccccc1Cl | 1 (inactive) |
| COc1ccc(C)cc1N(C)C(=O)c1coc(=O)c2ccccc12 | 0.7 (inactive) |
| O=c1c([N+](=O)[O-])cc(C(F)(F)F)cn1Cc1cccc(Cl)c1 | 0.8 (inactive) |
| CO/N=C/c1ccc(N2CCN(C(=O)c3cccc(Cl)c3)CC2)c([N+](=O)[O-])c1 | 0.9 (inactive) |
| COc1cc(OC)c(C(=O)Nc2ccc(N(C)C)cc2)cc1OC | 0.7 (inactive) |
| Cc1ccc(N2CCN(/N=C/c3cccs3)CC2)cc1 | 1.1 (inactive) |
| COc1ccccc1NC(=O)COc1ccc(C(=O)OCC(=O)N(C(C)C)C(C)C)cc1OC | 0.6 (inactive) |

| SMILES | activation factor |
| --- | --- |
| CC1CC(C)CN(C/C=C/c2ccccc2[N+](=O)[O-])C1 (configuration not stated) | 0.9 (inactive) |
| O=C(c1ccc2c(c1)OCCO2)C1CCN(S(=O)(=O)c2cccc(F)c2)CC1 | 1.2 (inactive) |
| CC(C)(C)NC(=O)NC(=O)COC(=O)CCC1CCCCC1 | 0.9 (inactive) |
| COc1cccc(/C=N\Nc2nncc(-c3ccccc3)n2)c1 | 0.9 (inactive) |
| COC(=O)c1sccc1NC(=O)c1csc2c1CCCC2 | 0.9 (inactive) |
| O=C(Nc1cccc2ccccc12)N1CCN(Cc2ccc3c(c2)OCO3)CC1 | 0.6 (inactive) |
| Cc1ccc(N2CCN(C3=NC(=O)/C(=C\c4cccs4)S3)CC2)cc1 | 2.3 (active) |
| COC(=O)/C=C/C(=O)NCc1ccco1 | 1 (inactive) |
| COc1ccc(OC)c(/C=N/NC(=O)CSc2nnc(C)n2-c2ccccc2)c1 | 0.8 (inactive) |
| COc1ccc(-c2nc(-c3ccccc3)no2)c(OC)c1 | 1.1 (inactive) |
| Cc1nn(-c2ccccn2)c2c1C(c1ccncc1)C1=C(CC(C)(C)CC1=O)N2 (configuration not stated) | 0.2 (inactive) |
| Cc1cccc(NC(=O)C2CCN(S(=O)(=O)c3cccc4cccnc34)CC2)c1 | 2.8 (active) |
| FC(F)(F)c1cccc(-c2cc3ccccc3nc2N2CCCC2)c1 | 0.9 (inactive) |
| O=c1c2ccccc2nc2n1C(CSCc1cccc(C(F)(F)F)c1)CS2 (configuration not stated) | 0.6 (inactive) |
| CCOC(=O)c1sc(C)c2c1NC(C)(c1cccc3ccccc13)NC2=O (configuration not stated) | 0 (inactive) |
| C=CCc1cccc2cc(C(=O)N3CCN(C(=O)OCC)CC3)c(=O)oc12 | 2.1 (active) |
| Cc1onc(-c2c(Cl)cccc2Cl)c1C(=O)c1c[nH]c(C(=O)NC2CC2)c1 | 0.9 (inactive) |
| CCOC(=O)N1CCN(C(=O)c2cc3c(ccc4ccccc43)oc2=O)CC1 | 0.5 (inactive) |
| Cc1cc(C)c(S(=O)(=O)NCCCN2CCOCC2)cc1Br | 2 (active) |
| Cc1cc(NC(=O)Cn2nc(C(F)(F)F)c3c2CCCC3)no1 | 0.9 (inactive) |
| COc1ccc(S(=O)(=O)N2CCCC2)c(C)c1C | 2.5 (active) |
